gsp antagonist: qHTS for Antagonists of gsp, the Etiologic Mutation Responsible for Fibrous Dysplasia/McCune-Albright Syndrome: qHTS | Potency, µM (series often up to 76.9 µM), without a hit: top-dose activity change, negative = inhibition, most hits filed as inhibitors | gsp-mutant cells, cAMP HTRF, 30 min | 340,000 compounds, 0.4% hits; calls by dose curve; cell line not stated here;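 further: intracellular cAMP measured with PDE inhibitor Ro 20-1724 present during compound exposure; potency means the concentration at half of the fitted maximal effect; on the % scale 0 is the no-effect control and ±100 the full control effect; nearly all actives have a fitted effect of over 65% in size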
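Measurement of cellular cAMP by homogeneous time-resolved fluorescence following a 30 min compound exposure at 37C. The PDE inhibitor […] was present throughout; the assay buffer was DPBS with 0.05% BSA and 0.005% Tween 20.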
FBPA coupling cs: qHTS Assay for Inhibitors of Fructose-1,6-bisphosphate Aldolase from Giardia Lamblia: Coupling assay counterscreen; 290,000 compounds, 0.67% hits; coupling enzyme system counterscreen, AmpLite Red fluorescence; activity change, negative = inhibition, % at 58.2 µM, hits read low; in the data active means activity change below about -30%; further: on the % scale 0 is the no-effect control and ±100 the full control effect
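First, compound is pin-transferred into glyceraldehyde-3-phosphate coupling-enzyme reagent at 57.5 uM final and held 10 min at RT. Next, substrate, coupling system and AmpLite Red are added. After 20 min RT, fluorescence (525/598 nm) is read.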
gsp agonist: qHTS for Agonist of gsp, the Etiologic Mutation Responsible for Fibrous Dysplasia/McCune-Albright Syndrome: qHTS | gsp mutant cells, cAMP HTRF, 30 min | Potency, µM (doses to about 76.9 µM), inactives show at the top dose activation (cAMP increase), hits mostly activators | 340,000 compounds, 0.13% hits | AID 624287, 2012; active means well fitted activation curve with a large enough effect; inconclusive means small, poorly fitted or top-dose-only effect, or another doubt; inactive means no such curve, though single readings can be large or run the other way; cell line not stated here;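 further: phosphodiesterase inhibitor Ro 20-1724 added with compounds to block cAMP breakdown; potency means the concentration at half of the fitted maximal effect; nearly all actives have a fitted effect of over 60% in size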
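Cells in DMEM/10% FBS with G418 were pretreated with compounds in DMSO plus […] (300 uM stock) for 30 min at 37C. cAMP was measured by HTRF (cAMP-d2 plus anti-cAMP antibody-K) after 30 min at room temperature.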
Giardia killer: Small Molecules that selectively kill Giardia lamblia: qHTS; Giardia lamblia trophozoite viability; AID 540267, 2011; 340,000 compounds, 0.15% hits; activity change, % at 7.66 µM, hits read low; in the data active means activity change below about -80%; inconclusive means between about -30% and that limit;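 further: parasites exposed to compound for two days anaerobically before the ATP read; on the % scale 0 is the no-effect control and ±100 the full control effect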
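Luminescence from cellular ATP indicates surviving trophozoites (100 cells/well) following 48 hrs anaerobic compound treatment at 37 deg C; signal develops 15-30 min at room temperature.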
RXFP1 ag: qHTS Assay for Agonists of the Relaxin Receptor RXFP1. Relaxin receptor 1 (Homo sapiens), Q9HBX9. HEK293T-RXFP1 cAMP TR-FRET, 30 min; response scale: percent of porcine relaxin response, buffer zero. Potency, µM (doses to about 57.5 µM), inactives show at the top dose activation, most hits filed as activators. 370,000 compounds, 0.3% hits; active means well fitted activation curve with a large enough effect; inconclusive means small, poorly fitted or top-dose-only effect; further: potency means the concentration at half of the fitted maximal effect; on the % scale 0 is the no-effect control and ±100 the full control effect; nearly all actives have a fitted effect of over 60% in size
Target sequence (Q9HBX9 whole entry, looked up): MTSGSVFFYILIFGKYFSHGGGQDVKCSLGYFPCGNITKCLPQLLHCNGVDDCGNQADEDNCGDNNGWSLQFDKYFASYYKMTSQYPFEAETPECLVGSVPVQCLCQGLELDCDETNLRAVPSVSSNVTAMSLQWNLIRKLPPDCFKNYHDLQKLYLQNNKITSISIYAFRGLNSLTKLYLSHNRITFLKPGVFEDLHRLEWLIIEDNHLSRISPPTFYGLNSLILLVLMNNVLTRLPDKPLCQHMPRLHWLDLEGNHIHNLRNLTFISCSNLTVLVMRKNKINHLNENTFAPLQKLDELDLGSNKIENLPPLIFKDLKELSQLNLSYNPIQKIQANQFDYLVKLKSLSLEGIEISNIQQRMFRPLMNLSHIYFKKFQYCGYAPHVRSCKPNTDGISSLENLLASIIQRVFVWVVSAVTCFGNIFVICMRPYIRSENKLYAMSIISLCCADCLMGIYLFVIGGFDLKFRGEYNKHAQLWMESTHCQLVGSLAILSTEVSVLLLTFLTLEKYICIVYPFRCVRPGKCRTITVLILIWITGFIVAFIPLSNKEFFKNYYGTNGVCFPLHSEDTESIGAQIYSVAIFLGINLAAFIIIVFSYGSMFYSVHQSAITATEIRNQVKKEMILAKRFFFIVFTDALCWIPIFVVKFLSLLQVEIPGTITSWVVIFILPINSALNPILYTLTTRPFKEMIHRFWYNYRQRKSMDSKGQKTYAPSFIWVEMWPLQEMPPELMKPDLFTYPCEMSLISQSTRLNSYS
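HEK293 cells stably expressing RXFP1, treated 30 min at 37C with compounds plus PDE4 inhibitor Ro 20174; cAMP measured by HTRF TR-FRET. Normalized to buffer and 29 nM porcine relaxin; EC50 by Hill fit.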
RXFP1 antag: qHTS Assay for Antagonists of the Relaxin Receptor RXFP1. 350,000 compounds, 0.59% hits. Relaxin receptor 1 (Homo sapiens), Q9HBX9. HEK293-RXFP1, relaxin-stimulated cAMP HTRF, 30 min; hits give low values. activity change, negative = inhibition, % at 57.5 µM;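 active means activity change of -60% or lower, but not beyond a set lower limit; inconclusive means change between -60% and -40%, or beyond the set limit; inactive means change above -40%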; further: on the % scale 0 is the no-effect control and ±100 the full control effect
The depositor's hits bear a star; ? = inconclusive; · = no result given; [ ] = another dose, or the depositor's remark. Compounds with a hit are over-represented: about 1.6% of the library has one in this group of screens.

SMILES | gsp antagonist | FBPA coupling cs | gsp agonist | Giardia killer | RXFP1 ag | RXFP1 antag
COc1ccc2c(c1OC)C(=O)N1c3ccccc3C(=O)N(Cc3ccco3)C21 (stereo not given) | · | · | · | 5 | · | ·
O=C(Cn1c2c(sc1=O)C1c3ccccc3OCC1CS2)Nc1ccc(Cl)c(Cl)c1 (stereo not given) | -2% | 0 | -30% | 0 | 0% | 12
O=C(Nc1ccccc1)C(c1ccccc1)C1CCCC1 (stereo not given) | -14% | 1 | -4%[15.4 µM] | 2 | -2% | -70*
COc1cc(C(=O)N(Cc2cccnc2)Cc2cc3cc4c(cc3[nH]c2=O)OCCO4)cc(OC)c1OC | -10% | -50* | 3% | 12 | 4% | -13
Cc1ccc(CNC(=O)C(N=C2NS(=O)(=O)c3ccccc32)C(C)C)cc1 (stereo not given) | 3% | · | 12% | -4 | -1% | -3
O=C(NCCCc1ccccc1)c1nn(-c2ccccc2F)nc1CO | · | · | · | · | -4% | -25
COC(=O)c1cccc(-c2ccc(C(c3c(C)[nH][nH]c3=O)c3c(C)[nH][nH]c3=O)o2)c1 | -1% | -46* | 3%[15.4 µM] | -7 | 3% | -5
c1ccc(-c2nc3nonc3nc2-c2ccccc2)cc1 | 18% | -37* | 8% | -9 | 1% | 1
Cc1cc(Nc2cccc(C(F)(F)F)c2)nc2ccc(NC(=O)c3cccnc3)cc12 | · | · | · | · | 6% | -72*
O=C(CC1SC(=O)N(c2ccccc2)C1=O)Nc1ccc(Cl)cc1 (stereo not given) | -1% | 2 | -19%[15.4 µM] | -12 | 1% | -70*
COc1cccc(C2=Nn3c(nnc3-c3ccc(OC)cc3OC)SC2)c1 | · | -4 | · | · | · | ·
Cc1cccc(OCCC(=O)NCC(=O)Nc2cccc(C)c2C)c1 | 0% | -35* | 0% | -1 | 1% | -16
Cc1cccc(C)c1NC(=O)CN(C)C(=O)C1CCN(c2ncnc3sc(C)c(C)c23)CC1 | -20% | · | ? | -16 | 5% | -16
COC(=O)CCCC1=CC2=CC(=O)C(C)(OC(=O)c3cccs3)C(=O)C2=CN1CCCOC(C)C (stereo not given) | -5% | -31* | · | -5 | 0% | ·
Cc1noc(C)c1CSCC(=O)OCC(=O)Nc1ccc(OC(F)(F)F)cc1 | · | · | -76% | · | · | -4
C=CCn1c(SCc2ccccc2C#N)nnc1-c1cc(Br)ccc1O | 35µM* | 0 | -2% | -2 | 0% | -11
CC1(C)OC(=O)N(NCc2ccccc2)C1(C)O (stereo not given) | 3% | 3 | -37% | -16 | 3% | -8
COc1cc(C(=O)NCC2CCCN2S(=O)(=O)c2cccs2)cc(OC)c1OC (stereo not given) | -2% | · | 10%[15.4 µM] | 19 | 1% | -82*
CC(OC(=O)CN(C)S(=O)(=O)c1ccc(Cl)cc1)C(=O)Nc1cccc(Cl)c1 (stereo not given) | 40µM* | 0 | 8% | 12 | 1% | -13
Cn1c(=O)c([N+](=O)[O-])c(Cl)c2ccccc21 | 28µM* | 1 | -2%[15.4 µM] | 2 | 2% | -80*
CC(C)c1ccc(S(=O)(=O)/N=C2/C=CC(=O)c3ccccc32)cc1 | · | -53* | · | · | 2% | ·
Cc1cccc(Cn2cc3c(=O)n(CC(=O)Nc4cccc(C)c4C)nc-3c3cc(F)ccc32)c1 | · | · | · | · | 0% | -3
Cc1c(CCO)c(=O)n(-c2ccccc2)n1S(=O)(=O)c1c(Cl)cc(Cl)cc1Cl | -19% | -39* | -13% | 9 | 2% | -12
CN(C)CCCN1c2ccccc2Sc2ccc3ccccc3c21 | -7% | · | 35% | -19 | · | -63*
CCOC(=O)c1c(NC(=O)C2CC2)sc2c1CC(C)(C)OC2 | -15% | 1 | 2% | -3 | 9% | -32
